Experimental data reported in PubChem BioAssay (NCI).
About 83,000 compounds went through this panel and 20% of them were active in at least one assay; those are over-represented in the sample as a whole.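 Note: values are percent growth. 100 is the growth of untreated cells, values between 100 and 0 indicate rising inhibition; between -100 and 0 indicates cell death.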 Unmarked numbers belong to inactive results. The source made the active and inactive calls. The calls were made as follows: active = growth percent below 10; inactive = the rest.

Columns and labels:
Assay in all cases: NCI-60 one-dose screen, 48 h (100 = growth as untreated, 0 = no growth, -100 = all killed)
EKVX NSCLC = settings: 10 µM unless noted
SN12C renal = settings: 10 µM unless noted
UO-31 renal = settings: 10 µM unless noted
TK-10 renal = settings: 10 µM unless noted
CAKI-1 renal = settings: 10 µM
A498 renal = settings: 10 µM unless noted
CCRF-CEM leukemia = settings: 10 µM unless noted
MOLT-4 leukemia = settings: 10 µM unless noted
ACHN renal = settings: 10 µM unless noted

SMILES	growth (EKVX NSCLC) [%]	growth (SN12C renal)	growth (UO-31 renal)	growth (TK-10 renal)	growth (CAKI-1 renal)	growth (A498 renal)	growth (CCRF-CEM leukemia)	growth (MOLT-4 leukemia) [%]	growth (ACHN renal)
COc1cc2c3c(n(CCCN4CCC[C@H]4C(N)=O)c(=O)c2cc1OC)-c1cc2c(cc1C3=O)OCO2	36.2	17%	17.5%	59%	14.6%	-31% (active)	-4.01% (active)	–	–
CCOC(=O)c1c(Nc2ccccc2)nn2c(-c3ccc(OC)c(OC)c3)ccnc12	77.1	67.9%	42.9%	80.6%	44.4%	–	30.9%	36.5	–
O=C(CN1CCN(c2cc(=O)n(-c3ccccc3)c3ccccc23)CC1)Nc1ccc([N+](=O)[O-])cc1	88.7	87.2%	62%	93.3%	98.1%	88.2%	98%	90	–
Cc1ccc(-c2cc3nc(C(Cl)Cl)nc(-c4ccccc4)n3n2)cc1	99.6	107%	91.8%	108%	72.7%	–	101%	97	47.5%
C/C(=N\NC(=S)Nc1ccc(Br)cc1)c1cc2ccccc2oc1=O	40.6	35.2%	19.5%	42.4%	9.07% (active)	–	12.5%	18.1	14.9%
CN1CCN(Cc2ccc(NC(=O)c3cncc(C#Cc4[nH]nc5ncncc45)c3)cc2C(F)(F)F)CC1	108	48.1%	82.8%	94.7%	59.4%	–	51%	47.2	59.1%
O=S(=O)(NCCCNc1nccc(-n2cnc3ccccc32)n1)c1ccc(F)cc1	61.2	89%	59.3%	91.9%	71%	70.6%	49.1%	33.2	–
CCc1ccc(NC(=O)N[C@@H](Cc2cc(F)cc(F)c2)C(=O)N[C@@H]2C(=O)N3CCC[C@H]3C(=O)N3CCO[C@H](C)[C@H]3C(=O)N[C@@H](CO)C(=O)N3C[C@H](C)C[C@H]3C(=O)O[C@H]2C)c(F)c1	28.4	22.5%	36.4%	55.9%	20.3%	–	35%	43.3	34.7%
CN1C(=O)/C(=C/C=C/c2ccco2)SC1=S	87.2	84.6%	58.3%	113%	95.2%	–	–	90.3	75.7%
COc1ccc(CCN2C(=O)CSC2=S)cc1OC	103	93%	83%	55.6%	84.6%	–	63%	88.7	–
Cc1cn(-c2cc(NC(=O)c3cncc(C#Cc4cnc5ccc(O[C@H]6CCOC6)nn45)c3)cc(C(F)(F)F)c2)cn1	89.9	72%	55.7%	133%	88.5%	–	95.6%	88.9	87.7%
Cc1ccccc1NC1CC(=O)N(c2ccc(Cl)cc2Cl)C1=O (stereo not drawn)	96.7	103%	92.3%	99.3%	89.9%	–	112%	117	104%
CN1CCN(c2nc(-c3cnc4ccccc4n3)cc3ccccc23)CC1	84.9	72.6%	63.2%	99.9%	64.1%	–	55.6%	54.9	84%
CCc1ccc(NC(=O)N[C@@H](Cc2cccc(C)c2)C(=O)N[C@@H]2C(=O)N3CCC[C@H]3C(=O)N3CCCC[C@H]3C(=O)N[C@@H](CO)C(=O)N3C[C@H](C)C[C@H]3C(=O)O[C@H]2C)c(F)c1	30	22.4%	29.6%	52.9%	15.5%	–	37.2%	41.8	32.2%
NC(N)=NS(=O)(=O)c1ccc(N=NC2C(=O)NN(c3ccccc3)C2=O)cc1 (stereo not drawn)	110	101%	82.9%	106%	87.7%	98.2%	116%	106	–
Cc1ccc(NC(=O)N[C@@H](Cc2cc(F)cc(F)c2)C(=O)NC2C(=O)N3CCC[C@H]3C(=O)N3CCCC[C@H]3C(=O)N[C@@H](C)C(=O)N3C[C@H](C)C[C@H]3C(=O)O[C@H]2C)c(F)c1 (stereo partly drawn)	29.5	23.5%	30.2%	53.9%	22.2%	–	34.2%	40.3	32.1%
Cc1cccc(NC(c2cc3cccc4ccc5cccc2c5c43)c2nnnn2C(C)(C)C)c1C (stereo not drawn)	75.2	93%	66.9%	138%	66.3%	–	–	76	90.4%
COc1ccc([C@H]2[C@H](O)C(=O)N2c2cc(OC)c(OC)c(OC)c2)cc1	44.4	20.3%	32.4%	69.8%	28.4%	-17.5% (active)	26.7%	–	–
O=C1Nc2ccc(Cl)cc2/C1=C/c1ccc(OCc2ccc(Br)cc2F)cc1	97.5	103%	84.4%	116%	84.3%	–	–	98.9	103%
CCN1CCN(c2cc(C(=O)Nc3nc4ccc(Oc5ccnc(C(=O)NC)c5)cc4s3)cc(C(F)(F)F)c2)CC1	92.5	75.2%	-63.3% (active)	100%	84.5%	–	–	52.3	66%
N#C/C(=C\c1ccc(N2CCCCC2)cc1)C(=O)Nc1sc2c(c1C#N)CCC2	98.4	88.9%	91.2%	108%	84.8%	–	-4.06% (active)	104	72.5%
CC(C)(C)CC(C)(C)n1nnnc1C(Nc1ccccc1)c1cc2cccc3ccc4cccc1c4c32 (stereo not drawn)	73.5	78.4%	73.1%	94.6%	55.8%	–	86.7%	73.2	87.5%
COc1ccc(C2C(C#N)=C(N)Oc3c2sc2ccc(C)cc32)cc1 (stereo not drawn)	53.4	34.9%	41.7%	81.4%	32.1%	–	26.4%	45	44.9%
Nc1nc(-c2cccc([N+](=O)[O-])c2)c(N=Nc2ccccc2[N+](=O)[O-])s1	48.7	1.17% (active)	-36.4% (active)	-38.6% (active)	-27% (active)	–	46.7%	62	-72.6% (active)
O=C1Nc2cc(OC(F)(F)F)ccc2Oc2ccc(-c3ccnc(N4CC[C@H](O)C4)c3)cc21	45.9	7.37% (active)	24%	75.6%	23.9%	–	–	11.3	25.1%
C/C(=N\NC(=O)CSc1nc2sc3c(c2c(=O)n1-c1ccccc1)CCC(C)C3)c1ccc(Cl)cc1 (stereo not drawn)	31.5	29.2%	17%	32.8%	12.8%	–	12.6%	14	13.4%
CN1CCN(c2nc(-c3csc(-c4ccncc4)n3)cc3ccccc23)CC1	73.5	70.4%	71.4%	75.9%	58.7%	–	26.5%	40.6	54.7%
Cc1cc(=O)n2nc(-c3cn(C)c4ccc(Cl)cc34)sc2n1	89.5	91.6%	87.1%	138%	79%	–	88.3%	86.6	89.8%
CCN1C(=O)N(CC)C2SC(N/N=C/c3ccc(F)cc3)=NC21 (stereo not drawn)	–	33.6%	50.3%	88.3%	31.7%	-22.4% (active)	23.2%	23.8	37.3%
